Results from PubChem BioAssay.

Test system: glycogen synthase kinase-3 (GSK3A per assay name; protocol says GSK3B)
Assay: GSK3 binders on small-molecule microarrays, primary screen, biochemical, small-molecule microarray, 635 nm fluorescence, GSK3A (AID 1103); note: the record names both GSK3A and GSK3B
Conditions: small-molecule microarray binding, fluorescence 635 nm; higher = more signal

Row | Compound | composite z-score
1 | Cc1ccccc1C(O)C1C=CC2C(=O)N(c3ccccc3)C(=O)C2N1Nc1ccc(C(C)C)cc1 (stereo not given) | 1
2 | CCS[C@H]1[C@@H](C(=O)O)[C@H](c2ccc(C)cc2)N(S(=O)(=O)c2ccc(C)cc2)[C@@H]1CC | 0.793
3 | COc1cc(NN2C(C(O)c3ccco3)C=CC3C(=O)N(c4ccccc4)C(=O)C32)cc(OC)c1OC (stereo not given) | -0.0659
4 | CNS(=O)(=O)c1ccc(C)cc1 | 0.674
5 | O=C1N(Cc2ccccc2)c2ccccc2[C@@H]2OC(c3ccc(OCCCO)cc3)=N[C@]12CCS(=O)(=O)c1ccccc1 | 0.251
6 | COc1cc2c(cc1O)C(C1CC1)N(Cc1sc3ccccc3c1Cl)CC2 (stereo not given) | 0.135
7 | Oc1ccc2cc[n+](Cc3sc4ccccc4c3Cl)cc2c1 | -0.402
8 | CC(C)N1C(=O)C[C@@](C(=O)NCC(F)(F)F)(c2ccc([N+](=O)[O-])cc2)[C@H]1c1ccc(CO)cc1 | 0.0211
9 | COCCCNC(=O)[C@@]1(C)c2ccccc2C(=O)N(C(C)C)[C@H]1c1ccc(CO)cc1 | 0.497
10 | COCCOC(=O)N1C(=O)[C@@]2(c3cc(C#CCC(C(=O)OC)C(=O)OC)ccc31)[C@H](c1ccccc1OCCO)N1[C@H](c3ccccc3)[C@H](c3ccccc3)OC(=O)[C@H]1[C@@H]2C(=O)N1CCN(c2ncccn2)CC1 | 1.32
11 | CCOC(=O)[C@H]1C/C=C/C[C@H](C(=O)OCC)C(=O)O[C@H]2[C@@H](OC)O[C@H](CO)[C@@H](OC(=O)c3c(OC)cccc3OC)[C@@H]2OC1=O | 0.62
12 | C=C(COC)/C(=C/C[C@@H](OC(=O)c1ccncc1)c1ccc(CO)o1)c1cc(C(=O)OC)ccc1OC | 1.15
13 | CC(C)N1C(=O)c2ccccc2[C@](C)(C(=O)NCCN2CCOCC2)[C@@H]1c1ccc(CO)cc1 | -0.608
14 | COCCCNC(=O)[C@@H]1c2ccccc2C(=O)N(Cc2ccccc2Cl)[C@H]1c1ccc(CO)cc1 | 1.17
15 | CC(C)NC(=O)[C@@]1(c2ccc([N+](=O)[O-])cc2)CC(=O)N(C2CCCCC2)[C@@H]1c1ccc(CO)cc1I | 0.406
16 | C=C(CCCC)/C(=C/C[C@H](OC(C)=O)c1ccccc1OCCO)c1cc(C(=O)OC)ccc1OC | -0.0368
17 | COCCOC(=O)N1C(=O)[C@@]2(c3cc(C#Cc4ccc(OC)cc4)ccc31)[C@H](c1ccc(O)cc1)N1[C@H](c3ccccc3)[C@H](c3ccccc3)OC(=O)[C@H]1[C@@H]2C(=O)N1CCc2cc(OC)c(OC)cc2C1 | 1.2
18 | O=C1C2C=CC(C(O)Cc3ccccc3)N(n3cnnc3)C2C(=O)N1Cc1ccccc1 (stereo not given) | 0.0704

Row | Compound | composite z-score
19 | C=CC[C@]1(C(=O)NCc2ccccc2)N=C(c2ccc(OCCCO)cc2)O[C@H]1c1ccccc1N=[N+]=[N-] | 0.849
20 | CCOC(=O)C[C@H]1[C@H](OC(=O)c2ccc(C(=O)c3ccccc3)cc2)[C@@H](NC(=O)c2ccc3ccccc3n2)c2cc(OCCCO)ccc2N1C(=O)c1ccccc1 | 1.28
21 | CN(C)C(=O)[C@@]1(CCS(=O)(=O)c2ccccc2)COC(c2ccc(OCCCO)cc2)=N1 | 0.476
22 | COc1ccccc1CN1C(=O)c2ccccc2[C@@H](C(=O)NC2CC2)[C@@H]1c1ccc(CO)cc1 | 1.28
23 | COC(=O)[C@H](Cc1ccccc1)N[C@@H](/C=C/C1CC1)[C@H](O)Cc1ccccc1 | -0.637
24 | O=C1C2C=CC(C(O)c3cccc4ccccc34)N(Nc3ccccc3F)C2C(=O)N1c1ccccc1 (stereo not given) | 1.18
25 | O=C(CS)NCCCCCCNC(=O)[C@@H]1C[C@@H]2C(=O)N[C@@H](Cc3ccccc3)C(=O)N2[C@@H]1c1cccc(OCCO)c1 | 1.34
26 | NC(=O)NCC#Cc1ccc2c(c1)[C@]1(C(=O)N2)[C@H](C(N)=O)[C@H]2C(=O)O[C@H](c3ccccc3)[C@H](c3ccccc3)N2[C@@H]1c1ccc(O)cc1 | -0.348
27 | CCCC[C@@H]1C[C@H]1[C@@H](NC(=O)c1cccs1)c1ccc(-c2ccccc2)cc1 | -0.595
28 | C=CCOC(=O)[C@H]1[C@@H]2C(=O)O[C@@H](c3ccccc3)[C@@H](c3ccccc3)N2[C@@H](c2ccc(OCCOC(=O)[C@@H]3C[C@@H]4C(=O)N[C@@H](CCCCNC(C)=O)C(=O)N4[C@@H]3c3ccc(O)cc3)cc2)[C@]12C(=O)Nc1ccccc12 | 1.3
29 | CCCCCCc1nc(-c2ccc(OC)nc2)cc2c1[Si](C(C)C)(C(C)C)O[C@H]2c1ccccc1 | -0.0539
30 | CC(C)C(CO)N1C(=O)[C@@H]2C3C(=O)OCCC/C=C\[C@H]3OC23C=CCN(CCN2CCOCC2)C(=O)[C@@H]13 (stereo not given in full) | 0.0585
31 | C=C(COC)/C(=C/C[C@@H](OC(C)=O)c1ccc(OCCO)cc1)c1cnc2ccccc2c1 | 0.369
32 | CN(C)CCCCCCNC(=O)[C@@H]1C[C@@H]2C(=O)N[C@@H](Cc3ccccc3)C(=O)N2[C@@H]1c1ccc(O)cc1 | 1.35
33 | Cc1nc2cc(Br)ccc2c(=O)o1 | 0.778
34 | COCCOC(=O)N1C(=O)[C@@]2(c3ccccc31)[C@H](c1ccc(O)cc1)N1[C@H](c3ccccc3)[C@H](c3ccccc3)OC(=O)[C@H]1[C@@H]2C(=O)Nc1nc2ccccc2s1 | 1.05
35 | COCC(=C=CC[C@@H](O)c1cccc(OCCO)c1)C[C@@H](O)c1ccccn1 | 0.175
